Compound activity as filed in PubChem.
ADAM10 inh: inhibitors of human ADAM10. O14672. recombinant ADAM10, EDANS/DABCYL FRET peptide cleavage, 3 h. inhibition, % at 7 µM. hit rate 0.62% among 370,000. AID 720582;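 active means inhibition above a per-campaign cutoff equal to the mean of compounds falling between control-based bounds plus 3 SD, cut at about 20% in these data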
proKLK7 act: activators of human kallikrein-7 zymogen; P49862; purified proKLK7, EDANS-DABCYL substrate fluorescence; 100% is mature enzyme control, 0% vehicle; activation, % at 7 µM; hit rate 0.9% among 370,000; AID 652039;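 active means activation above the mean of all tested compounds plus 3 SD, computed per campaign excluding outliers beyond control limits, cut at about 13% in these data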
FGF22 binding: shifts melting point of recombinant human FGF22. hit rate 1.5% among 340,000. recombinant FGF22 thermal shift, SYPRO orange fluorescence; percent of sucrose octasulfate shift, DMSO zero. Q9HCT0. activity (Tm shift, normalised), % at 9.99 µM. AID 651658;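 active means mean Tm shift, scaled 0 neutral to 100 positive control, at about 1.3% or above, every replicate too, limit read from the data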
Target sequence (Q9HCT0 whole entry, looked up): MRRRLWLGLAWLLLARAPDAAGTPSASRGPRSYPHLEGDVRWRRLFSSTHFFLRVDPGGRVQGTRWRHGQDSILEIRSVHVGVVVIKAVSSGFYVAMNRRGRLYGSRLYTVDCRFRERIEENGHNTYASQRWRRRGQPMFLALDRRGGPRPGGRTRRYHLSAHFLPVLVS
rRNA inh HTS: inhibitors of bacterial rRNA selective over humanized ribosomes. AID 720706. GFP signal change (wild-type ribosome), % (test concentration not listed). E. coli WT GFP vs humanized-ribosome RFP mutants, fluorescence, 24 h; active compounds read low; DMSO median 0, no signal -100. hit rate 1.6% among 350,000;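 active means significant combined selectivity score with lowered wild-type GFP, culture density cut under 30%, mutant RFP and density less affected; inactive means any of these conditions unmet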
ADAM17 inh: ADAM17 inhibition, QFRET primary screen; hit rate 0.83% among 370,000; P78536; recombinant ADAM17, EDANS/DABCYL FRET peptide cleavage; inhibition, % at 6.95 µM;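 active means inhibition above the mean of compounds lying between control limits plus 3 SD, set per campaign, cut at about 8.5% in these data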
Target sequence (P78536 215-824 limits assumed): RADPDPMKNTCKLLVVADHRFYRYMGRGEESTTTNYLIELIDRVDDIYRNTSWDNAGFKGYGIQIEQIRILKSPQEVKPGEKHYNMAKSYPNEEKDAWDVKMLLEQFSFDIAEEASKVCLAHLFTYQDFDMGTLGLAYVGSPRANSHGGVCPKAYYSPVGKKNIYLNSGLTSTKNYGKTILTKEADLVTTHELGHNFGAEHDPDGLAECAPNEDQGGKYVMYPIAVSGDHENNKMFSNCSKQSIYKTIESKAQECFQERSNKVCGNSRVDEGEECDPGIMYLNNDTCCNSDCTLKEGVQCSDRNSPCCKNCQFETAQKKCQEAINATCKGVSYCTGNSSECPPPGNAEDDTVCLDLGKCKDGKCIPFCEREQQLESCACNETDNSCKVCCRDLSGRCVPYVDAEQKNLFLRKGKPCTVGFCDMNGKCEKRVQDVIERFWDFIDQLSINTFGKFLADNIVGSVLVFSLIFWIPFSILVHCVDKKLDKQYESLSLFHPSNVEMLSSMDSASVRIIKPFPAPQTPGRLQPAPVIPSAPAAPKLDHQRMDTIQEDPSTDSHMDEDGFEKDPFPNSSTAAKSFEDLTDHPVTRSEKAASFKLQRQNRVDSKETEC
ADAM10 ctr: counter-screen for ADAM17 exosite inhibitors: inhibitors of human ADAM10. shares compounds with ADAM17 inh. recombinant ADAM10, EDANS/DABCYL FRET peptide cleavage, 3 h. inhibition, % at 6.95 µM. hit rate 47% among 2,900. AID 743256;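 active means mean inhibition over the triplicate runs exceeds the activity threshold set in the earlier primary screen, cut at about 20% in these data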
ADAM17 confirm: confirmation of inhibitors of human ADAM17; shares compounds with ADAM17 inh; recombinant ADAM17, EDANS/DABCYL QFRET peptide cleavage; inhibition, % at 6.95 µM; hit rate 65% among 2,900;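 active means mean inhibition across replicates above the hit cutoff set in the primary screen, cut at about 8.5% in these data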
Of the large screens only hits and unclear results are named; the others gave an inactive call (follow-up assays come after a bar, where shown). A selection: hits, their analogues and other compounds. The true share with any hit is near 3.8%.

COc1ccc2nc(Nc3ccc4c(c3)OCO4)sc2c1	ADAM17 inh 9.8 (no result: FGF22 binding, rRNA inh HTS) | ADAM10 ctr inactive | ADAM17 confirm inactive
CCCCN1C(=O)C(O)=C(C(C)=O)C1c1ccc(OC)cc1OC (centres undefined)	ADAM17 inh 10 (no result: FGF22 binding, rRNA inh HTS) | ADAM10 ctr inactive | ADAM17 confirm inactive
CC1(C(=O)NCc2cccc(C(F)(F)F)c2)CCN1Cc1ccc(-c2ccccc2)o1 (centres undefined)	ADAM17 inh 13 | ADAM10 ctr inactive | ADAM17 confirm 10
O=C(C[C@@H]1C[C@H]2c3cc(NC(=O)NC4CCCC4)ccc3O[C@H]2[C@H](CO)O1)NCc1cccc(F)c1	none (no result: ADAM10 inh, proKLK7 act, ADAM17 inh)
CCN(CC)c1ccc(NC(=O)c2cc3c(C)nn(-c4ccccc4)c3s2)cc1	ADAM17 inh 13 (no result: FGF22 binding, rRNA inh HTS) | ADAM10 ctr inactive | ADAM17 confirm 10
Cc1cc(=O)n2c(nc3ccccc32)[nH]1	none (no result: FGF22 binding, rRNA inh HTS)
O=C(Cn1c(=O)sc2ccccc21)Nc1ccc(S(=O)(=O)N2CCCCC2)cc1	ADAM17 inh 8.8 (no result: FGF22 binding, rRNA inh HTS) | ADAM10 ctr 30 | ADAM17 confirm 17
Cc1c(NC(=O)c2cccc(NC(=O)c3ccco3)c2)cccc1C(=O)O	ADAM17 inh 9.0 (no result: FGF22 binding) | ADAM10 ctr inactive | ADAM17 confirm inactive
O=C1c2cccc(OCC(=O)N3CCCc4ccccc43)c2CCN1Cc1ccc(Br)cc1	ADAM17 inh 9.7 (no result: FGF22 binding, rRNA inh HTS) | ADAM10 ctr inactive | ADAM17 confirm 11.8
C=C(C)C(=O)N1CC2(CC(c3cccc(NC(=O)COc4ccc(Cl)cc4)c3)=NO2)C[C@@H]1C(N)=O (some centres undefined)	none
CC(NC(=O)c1cc2c(=O)n3ccccc3nc2n(CC2CCCO2)c1=N)c1ccccc1 (centres undefined)	none
CN(C)CCCNC(=O)C[C@@H]1CC[C@H](NS(=O)(=O)c2ccccc2)[C@H](CO)O1	none (no result: ADAM10 inh, proKLK7 act, ADAM17 inh)
O=C(/C=C/c1ccccc1O)c1ccc(Cl)cc1	ADAM17 inh 10.0 | ADAM10 ctr inactive | ADAM17 confirm 9.4
CC[C@]12c3[nH]c4cc(CCC(=O)N(C)C)ccc4c3CCN1C(=O)[C@@H](CC(=O)NCCCOC)C[C@@H]2C(=O)N1CCN(C(=O)C2CC2)CC1	none
O=Cc1ccc(Oc2cc(-c3ccccc3)nc(-c3ccccc3)n2)cc1	none (no result: FGF22 binding, rRNA inh HTS)
O=C(C[C@H]1CC[C@@H](NC(=O)c2cccc(F)c2)[C@H](CO)O1)Nc1nccs1	none (no result: ADAM10 inh, proKLK7 act, ADAM17 inh)
COc1cccc(NC(=O)c2csc3c2CCCC3)c1	ADAM17 inh 13 | ADAM10 ctr inactive | ADAM17 confirm inactive
O=C(NCc1n[nH]c(=S)n1-c1cccc(C(F)(F)F)c1)c1ccc(S(=O)(=O)N2CCCCC2)cc1	ADAM17 inh 13 | ADAM10 ctr inactive | ADAM17 confirm inactive
Cc1cc(C)cc(-c2nnc(SCC(=O)c3ccc4c(c3)OCCO4)o2)c1	none (no result: FGF22 binding, rRNA inh HTS)
C=CCN=C1NC(c2cccc(Cl)c2)C(C(=O)OC)=C(C)N1Cc1cccc(C(F)(F)F)c1 (centres undefined)	ADAM17 inh 10.0 | ADAM10 ctr inactive | ADAM17 confirm inactive
CC(C)CCN1C(=O)c2ccccc2C1c1nnnn1Cc1ccccc1 (centres undefined)	none
COC(=O)[C@]12C[C@H](CC(=O)NCC3CCCCC3)C(=O)N(CCc3ccc(OC)c(OC)c3)C1=C[C@H](COCc1ccccc1)O[C@@H]2C	ADAM17 inh 10.6 (no result: FGF22 binding, rRNA inh HTS) | ADAM10 ctr 26.0 | ADAM17 confirm 9.1
O=C(CSc1ccc(-c2ccco2)nn1)c1ccc(F)cc1	ADAM17 inh 9.4 (no result: FGF22 binding, rRNA inh HTS) | ADAM10 ctr inactive | ADAM17 confirm inactive
C(=C\c1ccccc1)/CN1CCN(C(c2cccs2)c2nnnn2Cc2ccccc2)CC1 (centres undefined)	none
Cc1ccc(Nc2ncnc3sc(C)c(C)c23)cc1C	ADAM17 inh 9.1 (no result: FGF22 binding, rRNA inh HTS) | ADAM10 ctr inactive | ADAM17 confirm inactive
O=[N+]([O-])c1cccnc1N1CCCCC1	none (no result: FGF22 binding, rRNA inh HTS)
C[C@@H]1CN([C@@H](C)CO)C(=O)c2cc(NC(=O)C3CCCCC3)ccc2O[C@H]1CN(C)Cc1ccc(-c2ccccc2)cc1	none (no result: ADAM10 inh, proKLK7 act, ADAM17 inh)
CN(C)C(=O)[C@H]1[C@H](CO)[C@H]2Cn3c(ccc(C4=CCCC4)c3=O)[C@@H]1N2CC1CCCC1	none (no result: ADAM10 inh, proKLK7 act, FGF22 binding, ADAM17 inh)
C/C(=N\NC(=O)c1ccc(Cl)cc1)c1cccc(NC(=O)c2cccnc2)c1	none (no result: FGF22 binding, rRNA inh HTS)
CCC(=O)N1[C@@H]2CN(C(=O)c3cccc(OC)c3)c3ccccc3[C@@H]2[C@@H]1CO	none (no result: ADAM10 inh, proKLK7 act, FGF22 binding, ADAM17 inh)
O=C(COC(=O)c1ccc2[nH]c3c(c2c1)CCCC3)Nc1ccccc1Cl	none
C[C@H]1CN(C)C(=O)Cc2cc(NS(C)(=O)=O)ccc2O[C@H]1CN(C)C	none (no result: ADAM10 inh, proKLK7 act, FGF22 binding, ADAM17 inh)
CC1Sc2ccc(S(=O)(=O)CCC(=O)Nc3ccccc3Cl)cc2NC1=O (centres undefined)	ADAM17 inh 9.3 | ADAM10 ctr inactive | ADAM17 confirm inactive
COC(=O)C1=C(C)N(Cc2cccc(C(F)(F)F)c2)C(=NCc2ccccc2C(F)(F)F)NC1c1cccc(F)c1 (centres undefined)	ADAM17 inh 9.6 | ADAM10 ctr 21 | ADAM17 confirm 18
CC(C)Nc1nc(NC(C)C)nc(N(C#N)CCOc2ccc(Cl)cc2Cl)n1	ADAM17 inh 9.3 (no result: FGF22 binding, rRNA inh HTS) | ADAM10 ctr inactive | ADAM17 confirm 13
Cc1ccc(S(=O)(=O)N2CCC(C(=O)Nc3ccc(S(=O)(=O)N4CCCC4)cc3)CC2)cc1	ADAM17 inh 13 | ADAM10 ctr 21 | ADAM17 confirm 11
Cc1ccccc1NC(=S)/C(=C(\[O-])c1cc(C)n(Cc2ccccc2Cl)c1C)[n+]1ccccc1	FGF22 binding 43, ADAM17 inh 12 | ADAM10 ctr 24 | ADAM17 confirm 9.4
OC(CSc1nnnn1-c1ccccc1)Cn1c2ccccc2c2ccccc21 (centres undefined)	ADAM17 inh 11.0 | ADAM10 ctr inactive | ADAM17 confirm 10.3
O=C(C[C@@H]1C/C=C\CCC(=O)OC[C@@H]2CCCN2C1=O)N[C@@H](CO)Cc1ccccc1	ADAM17 inh 8.9 | ADAM10 ctr inactive | ADAM17 confirm inactive
COc1ccc(CN2CC3(CN(C(=O)C4CCOCC4)C3)c3c(n(C)c4cc(OC)ccc34)[C@@H]2CO)cc1	none (no result: ADAM10 inh, proKLK7 act, FGF22 binding, ADAM17 inh)
C[C@@H]1CN([C@H](C)CO)C(=O)c2cc(-c3cccc(F)c3)cnc2O[C@@H]1CN(C)C(=O)C1CC1	none (no result: ADAM10 inh, proKLK7 act, FGF22 binding, ADAM17 inh)
CNC[C@H]1Oc2ccc(NC(=O)NC(C)C)cc2C(=O)N(C)C[C@H]1C	none (no result: ADAM10 inh, proKLK7 act, FGF22 binding, ADAM17 inh)
COc1ccc2c3c(n(C)c2c1)[C@@H](CO)N(Cc1ccc(F)cc1)CC31CCN(CC2CC2)CC1	none (no result: ADAM10 inh, proKLK7 act, ADAM17 inh)
C[C@@H]1CCCCO[C@H](CN(C)S(C)(=O)=O)[C@H](C)CN([C@@H](C)CO)C(=O)c2cc(NC(=O)CCC(F)(F)F)ccc2O1	none (no result: ADAM10 inh, proKLK7 act, FGF22 binding, ADAM17 inh)
O=S(=O)(NCCc1ccccc1)c1ccc(F)cc1Br	none
CCOc1ccc(NC(=O)CC2SC(=O)N(c3ccccc3)C2=O)cc1 (centres undefined)	ADAM17 inh 9.6 | ADAM10 ctr inactive | ADAM17 confirm 41.3
